# High-throughput results deposited in PubChem BioAssay by National Center for Advancing Translational Sciences (NCATS).
# JMJD2A Tudor: qHTS Assay for Inhibitors of JMJD2A-Tudor Domain | Potency, µM (highest dose often 114 µM), for inactives: at the highest dose activity change, negative = inhibition, hits mostly inhibitors | AlphaScreen JMJD2A-Tudor / H3K4me3 peptide binding | 390,000 tested, 4.4% active | Lysine-specific demethylase 4A (Homo sapiens), O75164; also: % is scaled to controls: 0 for no effect and ±100 for the full control effect; nearly all actives have a fitted effect of over 50% in size
# BAZ2B block: qHTS Assay for Inhibitors of BAZ2B | Bromodomain adjacent to zinc finger domain protein 2B (Homo sapiens), Q9UIF8 | AlphaScreen BAZ2B-H3K14Ac peptide displacement | Potency, µM (series often up to 114 µM), without a hit: at the top dose activity change, negative = inhibition, hits mostly inhibitors | 360,000 tested, 4.4% active | AID 504333, 2011; also: % is scaled to controls: 0 for no effect and ±100 for the full control effect; nearly all actives have a fitted effect of over 60% in size
#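 Multi-concentration screen (max 110 uM) measuring displacement of acetylated histone H3 peptide from BAZ2B by AlphaScreen, using 50 nM protein, 50 nM peptide and 10 ug/mL streptavidin donor plus Ni-chelate acceptor beads.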
# G9a inh: qHTS Assay for Inhibitors of Histone Lysine Methyltransferase G9a; 350,000 tested, 8.8% active; AID 504332, 2011; Histone-lysine N-methyltransferase EHMT2 (Homo sapiens), Q96KQ7; G9a H3K9 monomethylation, AlphaScreen, 2 h; Potency, µM (doses to about 102 µM), for the others: at the highest dose activity, negative = inhibition, actives largely listed as inhibitors; also: % is scaled to controls: 0 for no effect and ±100 for the full control effect; nearly all actives have a fitted effect of over 75% in size
#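 Methyltransferase reactions run at room temperature for 2 h (20 nM enzyme, 500 nM biotin-H3K9 peptide, 20 uM SAM) after a 15 min compound preincubation; product detected by AlphaScreen beads and anti-H3K9me1 antibody.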
# HP1b binding inh: HTS for Inhibitors of HP1-beta Chromodomain Interactions with Methylated Histone Tails. Chromobox protein homolog 1 (Homo sapiens), P83916. AlphaScreen HP1-beta / biotin-H3K9me3 peptide binding. Potency, µM (top dose mostly 114 µM), inactives show at the top dose activity change, negative = inhibition, actives largely listed as inhibitors. 390,000 tested, 0.56% active. AID 540317, 2011; also: nearly all actives have a fitted effect of over 70% in size
#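 HP1-beta protein (50 nM final) preincubated 30 min at room temperature with biotinylated H3(1-18)K9me3 peptide (50 nM) in PBS pH 7.4, 0.01% Tween-20, then compound added for 30 min. AlphaScreen streptavidin donor/nickel chelate acceptor beads (10 ug/mL final), 30 min dark, luminescence read.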
# 12-LOX inh: Primary qHTS assay for inhibitors of human arachidonate 12S-lipoxygenase (ALOX12): Round 2. Polyunsaturated fatty acid lipoxygenase ALOX12 (Homo sapiens), P18054. purified 12hLO, xylenol orange hydroperoxide absorbance. Potency, µM (highest dose often 108 µM), for the others: top-dose activity change, negative = inhibition, hits mostly inhibitors. 580,000 tested, 1.1% active. AID 1671190, 2021; also: % is scaled to controls: 0 for no effect and ±100 for the full control effect
# Target sequence (P18054 whole entry, looked up): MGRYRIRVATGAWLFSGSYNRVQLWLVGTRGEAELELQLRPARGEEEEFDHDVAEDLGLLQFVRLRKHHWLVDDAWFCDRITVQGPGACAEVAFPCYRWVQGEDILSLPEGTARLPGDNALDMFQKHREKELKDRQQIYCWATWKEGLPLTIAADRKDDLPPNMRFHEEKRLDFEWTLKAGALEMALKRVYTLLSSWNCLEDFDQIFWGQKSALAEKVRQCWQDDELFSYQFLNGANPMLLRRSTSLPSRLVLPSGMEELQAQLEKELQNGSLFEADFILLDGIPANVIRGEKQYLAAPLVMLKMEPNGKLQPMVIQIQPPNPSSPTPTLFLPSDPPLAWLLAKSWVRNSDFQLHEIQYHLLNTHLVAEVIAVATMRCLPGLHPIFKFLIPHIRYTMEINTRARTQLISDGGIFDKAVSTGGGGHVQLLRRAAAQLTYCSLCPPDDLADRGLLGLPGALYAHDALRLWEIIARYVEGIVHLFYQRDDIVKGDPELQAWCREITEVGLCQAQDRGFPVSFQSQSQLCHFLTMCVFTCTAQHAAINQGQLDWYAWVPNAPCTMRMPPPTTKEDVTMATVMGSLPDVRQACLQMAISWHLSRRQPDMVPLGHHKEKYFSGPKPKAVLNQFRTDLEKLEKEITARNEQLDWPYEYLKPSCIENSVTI
#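 Purified human 12hLO (150 nM final) in 25 mM Hepes, 0.01% Triton X-100, pH 7.0 was preincubated 15 min at room temperature with compound. Then 40 uM arachidonic acid was added, 30 min. Hydroperoxide was read by Fe-XO absorbance ratio 573/405 nm.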
# Sfp inh: qHTS Assay for Inhibitors of Bacillus subtilis Sfp phosphopantetheinyl transferase (PPTase) | 4'-phosphopantetheinyl transferase ffp (Bacillus subtilis), Q9F4F7 | Biochemical Sfp PPTase activity, qHTS | Potency, µM, for the others: largest response in the series, negative = inhibition, actives largely listed as inhibitors | 310,000 tested, 3.5% active | AID 1490, 2009;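 also: the enzyme is Sfp with the accession as filed and its product quenches rhodamine fluorescence; 0% = enzyme reaction without inhibitor and -100% = no enzyme wells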
#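 Sfp 15 nM + cpd, 15 min RT; start w/ rhodamine-CoA 5 uM, BHQ-2-YbbR 12.5 uM (final); 50 mM Hepes pH 7.6, 10 mM MgCl2, 0.01% NP-40, 0.01% BSA; read 525/598 nm at 0 and 30 min.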
# The depositor's hits bear a star; ? = inconclusive; . = no result given; ! = repeats disagree; [ ] = dose if it differs, or a comment. Compounds with a hit are over-represented: about 8.7% of the library has one in this group of screens. Calls follow the shape of the dose curve; as a rule, active = well fitted curve in the direction sought with a large enough effect; inconclusive = small, poorly fitted or top-dose-only effect, or another doubt; inactive = no such curve, though single readings can be large; an effect the other way counts as inactive or inconclusive. Potency is read from the fitted curve at half-maximal effect.
SMILES,JMJD2A Tudor,BAZ2B block,G9a inh,HP1b binding inh,12-LOX inh,Sfp inh
COc1ccc(OC)c2sc(N3CCN(C(=O)c4ccc5c(c4)CCCC5)CC3)nc12,?,40µM*,?,?,?,.
CC(=O)N1CCc2nn(CC(=O)Nc3ccc(C(F)(F)F)cc3)c(=O)cc2C1,.,.,.,.,31%,.
CCOc1cccc(C2/C(=C(/O)c3ccc4c(c3)CC(C)O4)C(=O)C(=O)N2CCN2CCOCC2)c1 (stereo unspecified),-12%,-10%[57.1 µM],?,24%,-18%,-4%
Cc1ccc2c(=O)cc(C(=O)N3CCN(C(c4ccccc4)c4ccccc4)CC3)oc2c1,.,.,.,.,-2%,.
Cn1c2ccccc2c(=O)c2ccc(C#CC3(N)CCCCC3)cc21,6%,3%,40µM*,77%,?,-16%
COC(=O)c1ccc(CNC(=O)C2CC2)cc1,.,.,.,.,6%,.
Cc1ccc(-c2nc(-c3ccncc3)no2)cc1,-14%,6%,5%,6%,8%,-1%
COc1cc(C2C(=O)N(C3CCCCCC3)CC(=O)N2Cc2ccccc2)ccc1OC(C)C (stereo unspecified),-17%,-8%,1%[59 µM],14%,-15%,.
CC(=O)N1CCN(c2ncnc3sc(-c4ccccc4)cc23)CC1,-7%,?,2%[59 µM],36%,-12%,12%
CCOCCCn1c(=S)[nH]c2cc(C(=O)NC3CCCCC3C)ccc2c1=O (stereo unspecified),-3%,-2%,46%,29%,7%,26%
CSc1ccc(CN(C)CCc2ccccn2)cc1,25µM*,32µM*,.,?,-16%,50µM*
O=C(CNCC1CCCO1)N1CCCc2ccccc21 (stereo unspecified),4µM*,56µM*,?,?,-11%,-11%
CC(=O)c1ccc(N=Nc2ccc(C)cc2)cc1,7.9µM*,7.9µM*,7.9µM*,?,20%,0%
Cc1cc(NC(=O)c2nccnc2N)ccc1Br,.,.,.,.,61%,.
COc1ccc(CC(=O)OCC(=O)Nc2cc(S(=O)(=O)N3CCOCC3)ccc2N2CCCC2)cc1,-11%,1%,40µM*,-3%,-3%,-5%
COc1ccc(-n2nc3c(N4CCCC(C(=O)NCc5ccc(C)cc5)C4)nnc(C)c3c2C)cc1 (stereo unspecified),56µM*,50µM*,?,14%,?,.
O=C(CCN1C(=O)C2CC=C(Cl)CC2C1=O)NCc1ccccc1 (stereo unspecified),-2%,-5%,18µM*,27%,0%,4%
CN(C(=S)NCCN1CCOCC1)C(c1ccccc1)c1ccccc1,10µM*,50µM*,20µM*,?,?,-25%
COc1ccc(O[C@H]2COCCN(C(=O)N3CCOCC3)C2)cc1,.,.,.,.,17%[176 µM],.
O[C@@H]1CN(CC2CC2)CC[C@H]1N1CCN(c2ccccc2F)CC1,.,.,.,.,71%,.
O=C(N/N=C/c1ccc(Cl)cc1Cl)c1ccc2nc[nH]c2c1,7%,-33%,71µM*,26%,3%,-18%
O=C(/C=C/c1ccco1)N1CCN(c2ccccc2)CC1,0%,-28%,?,13%,-15%,3%
Cc1ccc(S(=O)(=O)c2nc(-c3ccccc3)oc2NCc2cccnc2)cc1,?,?,50µM*,57%,8%,-21%
Cc1ccccc1NC(=O)C1c2cccc[n+]2CC(=O)N1c1c(C)cccc1C (stereo unspecified),50µM*,45µM*,5.6µM*,?,?,50µM*
CCO[C@H]1CN(C(=O)CCSCc2ccc(F)cc2)C[C@@H]1O,.,.,.,.,0%,.
SMILES,JMJD2A Tudor,BAZ2B block,G9a inh,HP1b binding inh,12-LOX inh,Sfp inh
CC1(C)CCCN(C(=O)c2coc(=O)c(Br)c2)C1,18µM*,20µM*,.,-95%,?,-4%
COc1cccc(NC(=O)C(Sc2nnc(Nc3ccccc3C)s2)c2ccccc2)c1 (stereo unspecified),-16%,-4%,?,25%,-11%,18%
O[C@H]1[C@H](NCC2CCCCC2)[C@H]2CO[C@H](O2)[C@@H]1N1CCC(Cc2ccccc2)CC1,.,.,.,.,15%[176 µM],.
O=C(CSc1ccc2nnc(-c3ccc(F)cc3)n2n1)NCc1ccco1,-13%,12%,8.9µM*,22%,?,-4%
N#Cc1c(-c2cccnc2)c2c([nH]c1=S)CCCC2,1.4µM*,-6%,0.71µM*,?,?,28µM*
CC(=O)N1CCCc2cc(S(=O)(=O)Nc3ccc(C)cc3C)ccc21,-14%,?,-12%,5%,8%,-16%
O=C(NCC1CC1)c1ccc(-n2ccnc2)c2ccoc12,.,.,.,.,10µM*,.
O=C(NCc1ccccc1)c1csc2c1CCCCC2,-16%,-12%,-33%,16%,0%,22%
O=[N+]([O-])c1ccc(N2CCN(c3ccc(O)cc3)CC2)cn1,?,?,11µM*,?,?,56µM*
C#Cc1ccc(CN2CCC(N3CCC(C(=O)NCc4ccccn4)CC3)CC2)cc1,-9%,-12%,.,12%,1%,0%
CC(C)(C)OC(=O)NCCc1nnc(SCC(=O)c2ccc(Cl)cc2)o1,-18%,-24%,-3%[12.7 µM],6%,0%,-37%
CN(CC1CCOC1)C(=O)Nc1cccc(Cl)c1 (stereo unspecified),.,.,.,.,2%,.
Cc1ccc(/C=N/NC(=O)Cn2nnc(N)n2)cc1,-14%,2%,-2%[12.7 µM],20%,11%,16%
O=C(/C=C/Nc1ccccc1F)c1cccs1,-8%,1%,32µM*,28%,?,9%
CC(C)Sc1nnc(Nc2ccccc2)s1,0%,5%,50µM*,35%,11%,-4%
